PPC-1+TRAIL kill: compounds killing PPC-1 cancer cells with TRAIL present, primary screen, TRAIL potentiator project, ATPLite luminescence, uHTS; PPC-1 cells + TRAIL, ATPLite viability luminescence; cell killing (% activity), % at 4 µM or 5 µM; 0.41% of 220,000 active;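 active = cell killing above 50% in the first pass at 4 µM, then a duplicate retest at 5 µM averaging 50% or more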;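 also: plate controls were cells with TRAIL plus DMSO for no effect and medium-only wells lacking cells for full effect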
SENP7 inh: SENP7 protease inhibitors, primary screen, biochemical, luminescence, uHTS; Sentrin-specific protease 7 (Homo sapiens), Q9BQF6; recombinant SENP7, Z-RLRGG-aminoluciferin luminescence, 40 min; inhibition, % at 5 µM; 1.5% of 330,000 active; AID 434973, 2010;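 active = inhibition above about 50% at the single test dose, limit read from the data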;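 also: plate controls were DMSO with enzyme for no effect and no enzyme buffer wells for full effect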
Target sequence (Q9BQF6 706-1050 limits assumed): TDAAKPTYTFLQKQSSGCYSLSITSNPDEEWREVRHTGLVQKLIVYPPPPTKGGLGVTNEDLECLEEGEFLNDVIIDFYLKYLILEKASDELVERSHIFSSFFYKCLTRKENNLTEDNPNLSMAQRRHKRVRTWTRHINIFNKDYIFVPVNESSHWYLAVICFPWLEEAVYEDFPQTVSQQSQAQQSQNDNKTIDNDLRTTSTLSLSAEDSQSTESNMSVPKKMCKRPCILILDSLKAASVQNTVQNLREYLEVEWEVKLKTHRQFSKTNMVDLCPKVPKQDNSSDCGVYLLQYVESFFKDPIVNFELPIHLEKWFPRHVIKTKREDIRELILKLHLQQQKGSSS
C8 TRAIL sens: viability loss with TRAIL in NB7+C8 cells, primary screen, TRAIL sensitizer project, cell-based, ATPlite luminescence | inhibition (viability loss, TRAIL sensitization), % at 10 µM | 1% of 360,000 active | AID 624354, 2012;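 active = compounds causing at least 50% loss of cell viability in the single-dose screen, relative to plate controls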
SENP6 inh: SENP6 protease inhibitors, primary screen, biochemical, luminescence, uHTS; Recombinant SENP6 catalytic domain, aminoluciferin luminescence; inhibition, % at 10 µM; 1.8% of 330,000 active; AID 2599, 2010; Sentrin-specific protease 6 (Homo sapiens), Q9GZR1;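 active = inhibition above about 50% at the single tested dose, limit read from the data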;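 also: plate controls were DMSO wells with enzyme for no effect and DMSO wells lacking enzyme for full effect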
SENP8 block-1: human SENP8 protease inhibitors, primary screen, biochemical, fluorescence, Nedd8 protein substrate, uHTS | Sentrin-specific protease 8 (Homo sapiens), Q96LD8 | recombinant SENP8 | inhibition, % at 20 µM | 0.64% of 360,000 active | AID 602440, 2012; in the data active = inhibition mostly above about 40%, no sharp cut-off; inactive = mostly below about 27%
Target sequence (Q96LD8 whole entry, looked up): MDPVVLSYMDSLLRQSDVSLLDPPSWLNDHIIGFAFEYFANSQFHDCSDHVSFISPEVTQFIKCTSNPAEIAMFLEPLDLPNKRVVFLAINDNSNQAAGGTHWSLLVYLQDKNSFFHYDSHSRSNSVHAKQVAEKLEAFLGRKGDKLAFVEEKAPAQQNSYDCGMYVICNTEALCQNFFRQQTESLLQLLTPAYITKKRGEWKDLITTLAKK
SENP8 block-2: SENP8 protease inhibitors, primary screen, biochemical, luminescence | inhibition, % at 10 µM | purified SENP8, Z-RLRGG-aminoluciferin cleavage | 1.2% of 330,000 active | Sentrin-specific protease 8 (Homo sapiens), Q96LD8; in the data active = inhibition above about 50%
PPC-1 tox: cytotoxicity in PPC-1 cells, confirmation, cytotoxicity control for TRAIL apoptosis potentiator project, cell-based, ATP content luminescence | 50% of 1,200 active | shares compounds with PPC-1+TRAIL kill | PPC-1 viability, ATPlite luminescence, overnight | AID 1447, 2008 | cytotoxicity, % at 5 µM;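 active = reconfirmed compounds whose average cytotoxicity reaches 50% or more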;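 also: 0% = DMSO-treated cells and 100% = wells holding medium but no cells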
Numbers without * were called inactive; · = no result shown. Most compounds without a hit are left out; they make up all but 3% or so of the library.

SMILES	PPC-1+TRAIL kill	SENP7 inh	C8 TRAIL sens	SENP6 inh	SENP8 block-1	SENP8 block-2	PPC-1 tox
O=C(Nc1ccc2c(c1)OCO2)c1n[nH]c(=O)c2ccccc12	29	62*	2	67*	20	38	·
CN(C(=O)Nc1cccc([N+](=O)[O-])c1)c1ccccc1	·	·	-15	·	19	·	·
O=C(C1Cc2ccccc2CN1S(=O)(=O)c1ccc(F)cc1)N1CCCCC1 (stereo not given)	15	1	-4	-3	10	3	2
O=C(Nc1cccc(Cl)c1)c1csc([C@@H]2O[C@H](CO)[C@H](O)[C@H](O)[C@H]2O)n1	·	·	7	·	10	·	·
COc1cc(/C=C2\S/C(=N/S(=O)(=O)Cc3ccccc3)NC2=O)c([N+](=O)[O-])cc1OC	-3	5	7	12	10	1	·
CC(=O)Oc1ccc(-c2cccc(C(=O)NCCCO)c2)cc1	28	8	5	-6	14	-1	·
Nc1ccc(C(=O)OCC(=O)Nc2cc([N+](=O)[O-])ccc2F)cc1	8	-1	-11	-18	13	1	·
Cc1nc2ccc(NC(=O)Cc3ccsc3)cc2s1	7	0	22	-4	18	-9	10
CCOC(=O)COc1ccc2c3c(c(=O)oc2c1C)CCC3	8	-5	1	-15	-42	-3	14
COc1ccc(C(=O)Nc2ccccc2C(=O)Nc2ccc(C(=O)O)cc2)cc1	·	-7	47	-7	-2	0	·
Fc1ccc2c(c1)c1n[nH]c(=S)nc1n2CCc1ccccc1	·	-4	21	19	13	-1	·
Cc1ccc(-c2cc(C(=O)NCc3cccs3)no2)cc1	15	-10	-26	-13	12	-16	17
O=S(=O)(Nc1nc(-c2ccccc2)cs1)c1cccc(C(F)(F)F)c1	·	2	-1	-13	2	-2	·
CCC(=O)N1CCc2cc(S(=O)(=O)N3CCc4ccccc43)ccc21	-3	2	12	-12	28	8	-3
O=c1c2ccccc2sc2ccc(NCCCN3CCOCC3)cc12	·	13	10	15	-4	5	·
NNC(=O)c1cn2ccccc2n1	28	12	-7	5	6	1	·
COCc1nc2oc3ccc(C)cc3c(=O)c2cc1C(=O)OC	·	23	6	29	-148	2	·
Cc1ccc(/C=N/NC(=O)c2ccc3c(c2)OCCO3)s1	37	10	30	1	14	11	43
O=P1(NC2CCCCC2)OCC2(CO1)COP(=O)(NC1CCCCC1)OC2 (stereo not given)	·	·	-8	·	14	·	·
O=C(Cc1cccs1)NCc1ccco1	1	2	-5	-3	26	-10	-5
CC(C)Cc1nnc(NC(=O)C2CSC3(C)CCC(=O)N23)s1 (stereo not given)	·	-6	-6	-3	6	-3	·
COc1ccc(-c2csc(NC(CO)c3nc4ccccc4n3CCCO)n2)cc1 (stereo not given)	·	-2	-14	2	-11	-1	·
COc1ccc(S(=O)(=O)NCCSCc2ccc(Cl)cc2)cc1NC(C)=O	·	1	1	-4	5	0	·
COc1ccc(C(=O)Nc2ccccc2C(=O)N/N=C/c2ccncc2)cc1OC	96*	-6	94*	-4	-59	-12	96*
COc1ccc(-c2cc(C(=O)N3CCN(c4ccccn4)CC3)c3ccccc3n2)cc1	51*	·	58*	·	-302	·	53*
SMILES	PPC-1+TRAIL kill	SENP7 inh	C8 TRAIL sens	SENP6 inh	SENP8 block-1	SENP8 block-2	PPC-1 tox
CCCCCN(C(=O)CCC(=O)OC(C)C(=O)Nc1ccccc1C)c1c(N)n(CCCC)c(=O)[nH]c1=O (stereo not given)	·	·	10	·	17	·	·
Cc1nc2cc(NCc3nc4ccccc4n3Cc3ccccc3)ccc2n1C	61*	-1	18	42	-37	27	63*
O=C(NC(C(=O)O)c1ccccc1)c1ccccc1 (stereo not given)	18	·	7	·	10	·	·
CCn1c(C(=O)N2CCc3ccccc3C2)cc2oc3ccccc3c21	5	-1	-8	-4	5	-4	9
N/C(=N\OC(=O)Nc1ccc(Cl)cc1)c1ncc(C(F)(F)F)cc1Cl	13	5	-3	-22	20	-5	·
C/C(=N\NC(=O)c1c(Cl)cnn1C)c1cccnc1	·	5	-2	-4	5	-3	·
COc1ccc(S(=O)(=O)N(C)C)cc1NC(=O)COC(=O)c1nn(C)c(=O)c2ccccc12	0	2	4	0	12	-1	·
Cc1c(NC(=O)c2cc(-c3ccccc3)nc3ccccc23)c(=O)n(-c2ccccc2)n1C	·	1	-1	-9	13	-17	·
CCCCCNCc1ccc(Cl)cc1	-3	0	0	-2	10	-6	·
Cc1noc2ncnc(Sc3ccccc3Cl)c12	4	13	-17	12	20	6	·
Cc1ccc(C(=O)n2c(=S)nc3ccccn32)cc1	91*	·	·	·	·	·	90*
FC(F)(F)c1ccccc1Cc1c(-c2cccc(Br)c2)nc2c3ccccc3ccn12	·	·	0	·	-212	·	·
CCN(CC)c1ccc(NC(=S)Nc2ccc(F)cc2)cc1	16	1	3	14	32	-5	6
O=C(CC(Nc1ccc(Cl)cc1Cl)C(=O)O)c1ccccc1 (stereo not given)	3	-5	25	-14	26	-2	·
O=C(CCl)N(Cc1cc(=O)[nH]c2ccccc12)c1ccccc1	·	-1	47	4	-14	-4	·
Cc1ccc(/C([O-])=C(/C(=S)NCc2ccco2)[n+]2ccccc2)cc1	-8	4	·	18	·	0	·
C[C@H](CO)N1C[C@H](C)[C@@H](CN(C)C(=O)Oc2ccccc2)OCc2cn(nn2)CCCC1=O	·	·	3	·	-8	·	·
O=C(COC(=O)c1ccc(O)cc1)c1ccc2c(c1)OCCO2	·	57*	21	87*	-1	70*	·
OCC[C@H]1C[C@@H](O)[C@H](O)[C@]2(CCCCO2)O1	-1	-1	6	18	6	3	·

From PubChem
